Test results published in PubChem BioAssay (Tox21).
Results filed as inconclusive are left out. Activity calls are given as the source filed them. Unless noted, calls follow the shape of the full dose curve.

How the values were obtained:
[1] = molecular target: Gonadotropin-releasing hormone receptor (Homo sapiens) (UniProt P30968); experiment: Human gonadotropin-releasing hormone receptor (GnRHR) small molecule agonists, calcium flux assay in GnRHR-HEK293 cells (AID 1920063); also: nearly all actives have a fitted effect of over 35% in size; also: potency is read from the fitted curve at half-maximal effect
Gonadotropin-releasing hormone receptor (Homo sapiens), sequence (P30968 whole entry, looked up): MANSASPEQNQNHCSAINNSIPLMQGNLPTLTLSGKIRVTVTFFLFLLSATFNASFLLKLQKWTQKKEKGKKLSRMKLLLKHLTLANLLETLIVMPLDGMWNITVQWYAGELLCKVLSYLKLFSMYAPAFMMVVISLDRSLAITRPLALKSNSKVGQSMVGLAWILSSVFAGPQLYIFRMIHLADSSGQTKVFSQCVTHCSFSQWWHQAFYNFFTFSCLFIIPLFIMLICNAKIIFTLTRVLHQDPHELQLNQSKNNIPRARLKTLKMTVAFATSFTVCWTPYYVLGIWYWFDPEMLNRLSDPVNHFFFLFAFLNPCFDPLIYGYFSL
Method in brief: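 Stable human GnRHR HEK293 line. 18 h plating, then calcium dye for 1 h at 37 C. Agonist-mode compound addition from DMSO stocks; fluorescence monitored 3 min.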

[2] = molecular target: KiSS-1 receptor (Homo sapiens) (UniProt Q969F8); experiment: Human kisspeptin (KISS1R) small molecule agonists, calcium flux assay in KISS1R-HEK293 cells (AID 1920064; active = well fitted activation curve with a large enough effect in the repeat runs; also: potency is read from the fitted curve at half-maximal effect)
KiSS-1 receptor (Homo sapiens), sequence (Q969F8 whole entry, looked up): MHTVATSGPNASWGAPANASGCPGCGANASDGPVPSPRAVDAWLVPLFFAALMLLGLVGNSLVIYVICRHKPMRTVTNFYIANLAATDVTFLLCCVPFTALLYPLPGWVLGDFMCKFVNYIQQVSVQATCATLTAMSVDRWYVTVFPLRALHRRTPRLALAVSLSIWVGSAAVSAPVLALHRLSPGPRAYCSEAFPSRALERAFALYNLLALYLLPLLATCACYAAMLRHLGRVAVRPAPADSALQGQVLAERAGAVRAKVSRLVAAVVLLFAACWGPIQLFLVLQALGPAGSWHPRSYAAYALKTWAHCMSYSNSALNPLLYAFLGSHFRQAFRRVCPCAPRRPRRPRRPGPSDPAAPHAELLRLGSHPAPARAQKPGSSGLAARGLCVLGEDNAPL
Method in brief: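 After overnight (18 h) culture at 37 C/5% CO2, human KISS1R-HEK293 cells received calcium dye for 1 h, then test compound; emission at 540 nm (excitation 480 nm) was tracked for 3 min.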

[3] = G protein-coupled receptor (GPCR) small molecule agonists, calcium flux assay: HEK293 wild type cell line counter screen (AID 1920065); also: potency is read from the fitted curve at half-maximal effect
Method in brief: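 Following 18 h incubation at 37 C/5% CO2, plates got calcium dye for 1 h; compounds, ATP or DMSO were then pinned in and fluorescence followed kinetically (480/540 nm).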

[4] = p53 small molecule agonists, cell-based qHTS assay with rat liver microsomes (AID 1963578)
Method in brief: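 With rat liver microsomes and NADPH present (0.5 mg/mL final each), p53RE-bla cells are treated with compound for 16 h at 37 C. LiveBLAzer detection mixture is then applied for 2 h at room temperature in the dark.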

[5] = p53 small molecule agonists, cell-based qHTS assay with human liver microsomes: qHTS cell viability counter screen (AID 1963579); also: nearly all actives have a fitted effect of over 45% in size; also: potency is read from the fitted curve at half-maximal effect
Method in brief: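 In this multiplexed counter screen, the reporter plates were subsequently treated with CellTiter-Glo so that cell viability, reflected by luminescence, could be recorded for p53RE-bla cells dosed 16 h with compounds under microsomal activation (HLM and NADPH).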

[6] = p53 small molecule agonists, cell-based qHTS assay with rat liver microsomes: qHTS cell viability counter screen (AID 1963580); also: nearly all actives have a fitted effect of over 45% in size; also: potency is read from the fitted curve at half-maximal effect
Method in brief: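 Luminescent ATP readout (CellTiter-Glo, 30 min at room temperature) reports viability of p53RE-bla HCT-116 cells after 16 h at 37 C with test compounds under metabolic activation by rat liver microsomes and NADPH at 0.5 mg/mL final each.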

[7] = cAMP Responsive Elements (CRE) small molecule antagonists, cell-based qHTS assay (AID 1963591; active = well fitted inhibition curve with a large enough effect in the signal ratio in the repeat runs, not every such curve was filed as active; the % refers to the signal ratio; also: potency is read from the fitted curve at half-maximal effect)
Method in brief: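 Reporter line CRE-bla HEK 293T in dialyzed-FBS DMEM; cells preincubated 18 h, treated 3 h with compound plus NKH477 (0.25 uM final); LiveBLAzer FRET, 2 h RT.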

[8] = molecular target: D(2) dopamine receptor (Homo sapiens) (UniProt P14416); experiment: Dopamine D2 receptor (DRD2) small molecule agonists, cell-based qHTS assay (AID 1963594); also: nearly all actives have a fitted effect of over 35% in size
D(2) dopamine receptor (Homo sapiens), sequence (P14416 whole entry, looked up): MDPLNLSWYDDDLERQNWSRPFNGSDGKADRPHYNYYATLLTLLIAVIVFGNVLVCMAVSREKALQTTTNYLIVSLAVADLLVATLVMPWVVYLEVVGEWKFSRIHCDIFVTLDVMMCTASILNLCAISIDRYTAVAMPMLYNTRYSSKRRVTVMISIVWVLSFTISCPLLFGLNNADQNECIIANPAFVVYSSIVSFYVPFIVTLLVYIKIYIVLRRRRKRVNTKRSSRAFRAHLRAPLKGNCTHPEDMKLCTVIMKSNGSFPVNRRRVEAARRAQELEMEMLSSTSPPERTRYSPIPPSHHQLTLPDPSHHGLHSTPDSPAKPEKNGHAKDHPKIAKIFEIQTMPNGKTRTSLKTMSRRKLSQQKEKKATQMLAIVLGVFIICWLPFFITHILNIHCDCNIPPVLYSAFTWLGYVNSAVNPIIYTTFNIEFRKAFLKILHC
Method in brief: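 HEK293 cells stably expressing DRD2 were cultured 24 h at 37 C, then given Ro20-1724 (0.1 mM final) and compounds for 10 min at room temperature. NKH477 (200nM) was then added for 30 min. cAMP was read by HTRF.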

[9] = molecular target: D(2) dopamine receptor (Homo sapiens) (UniProt P14416); experiment: Dopamine D2 receptor (DRD2) small molecule antagonists, cell-based qHTS assay (AID 1963595; active = well fitted inhibition curve with a large enough effect in the signal ratio in the repeat runs, with a control signal flat; the % refers to the signal ratio; also: potency is read from the fitted curve at half-maximal effect)
Method in brief: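 DRD2-HEK293; 0.1 mM Ro20-1724; cpd 10 min RT; NKH477 200 nM + quinpirole 12 nM, 30 min RT; HTRF cAMP (cAMP-d2/anti-cAMP cryptate), 665/620 nm ratio after 1 h.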

[10] = p53 small molecule agonists, cell-based qHTS assay: qHTS cell viability counter screen (AID 1963581); also: nearly all actives have a fitted effect of over 45% in size; also: potency is read from the fitted curve at half-maximal effect
Method in brief: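 qHTS counter screen: 16 h compound exposure at 37 C of p53RE-bla HCT-116 cells (4,000 per well, seeded 5 h prior), cell viability by ATP luminescence.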

[11] = p53 small molecule agonists, cell-based qHTS assay (AID 1963582; active = well fitted activation curve with a large enough effect in the signal ratio in the repeat runs, not every such curve was filed as active; the % refers to the signal ratio)
Method in brief: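 Measured: fluorescence from cleaved LiveBLAzer substrate. System: p53RE-bla cells, 16 h compound treatment at 37 C, 2 h substrate step at room temperature.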

[12] = molecular target: 5-hydroxytryptamine receptor 2A (Homo sapiens) (UniProt P28223); experiment: 5-hydroxytryptamine receptor 2A (HTR2A) small molecule antagonists, cell-based qHTS assay (AID 1963586); also: nearly all actives have a fitted effect of over 45% in size; also: potency is read from the fitted curve at half-maximal effect
5-hydroxytryptamine receptor 2A (Homo sapiens), sequence (P28223 whole entry, looked up): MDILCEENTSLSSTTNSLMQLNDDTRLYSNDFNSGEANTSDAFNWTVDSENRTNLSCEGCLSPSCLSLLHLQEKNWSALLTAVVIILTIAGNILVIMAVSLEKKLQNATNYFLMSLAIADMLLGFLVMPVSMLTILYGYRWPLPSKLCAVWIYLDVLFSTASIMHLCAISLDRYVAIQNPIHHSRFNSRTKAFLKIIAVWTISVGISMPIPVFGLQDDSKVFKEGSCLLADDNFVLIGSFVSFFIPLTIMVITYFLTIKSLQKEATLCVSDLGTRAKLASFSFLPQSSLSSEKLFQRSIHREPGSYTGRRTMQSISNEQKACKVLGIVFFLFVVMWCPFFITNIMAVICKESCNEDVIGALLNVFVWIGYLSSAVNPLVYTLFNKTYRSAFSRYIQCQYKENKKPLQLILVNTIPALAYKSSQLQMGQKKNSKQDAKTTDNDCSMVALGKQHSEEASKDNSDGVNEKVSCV
Method in brief: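 CHO cells stably expressing human HTR2A were plated for 18 h at 37 C, then loaded with calcium dye for 1 h. Compounds were preincubated 5 min at room temperature before DOI (4 nM solution) was added. Kinetic fluorescence was read for 3 min.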

[13] = molecular target: 5-hydroxytryptamine receptor 2A (Homo sapiens) (UniProt P28223); experiment: 5-hydroxytryptamine receptor 2A (HTR2A) small molecule agonists, cell-based qHTS assay (AID 1963587); also: nearly all actives have a fitted effect of over 30% in size; also: potency is read from the fitted curve at half-maximal effect
Method in brief: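 HTR2A-CHO cells, plated 18 h at 37 C/5% CO2, dye-loaded 1 h at 37 C; compounds in DMSO added by pin tool (agonist mode). Intracellular calcium flux read as kinetic fluorescence on FDSS over 2 min at 1 s intervals.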

[14] = molecular target: Muscarinic acetylcholine receptor M1 (Homo sapiens) (UniProt P11229); experiment: Cholinergic receptor muscarinic 1 (CHRM1) small molecule antagonists, cell-based qHTS assay (AID 1963588); also: nearly all actives have a fitted effect of over 40% in size; also: potency is read from the fitted curve at half-maximal effect
Muscarinic acetylcholine receptor M1 (Homo sapiens), sequence (P11229 whole entry, looked up): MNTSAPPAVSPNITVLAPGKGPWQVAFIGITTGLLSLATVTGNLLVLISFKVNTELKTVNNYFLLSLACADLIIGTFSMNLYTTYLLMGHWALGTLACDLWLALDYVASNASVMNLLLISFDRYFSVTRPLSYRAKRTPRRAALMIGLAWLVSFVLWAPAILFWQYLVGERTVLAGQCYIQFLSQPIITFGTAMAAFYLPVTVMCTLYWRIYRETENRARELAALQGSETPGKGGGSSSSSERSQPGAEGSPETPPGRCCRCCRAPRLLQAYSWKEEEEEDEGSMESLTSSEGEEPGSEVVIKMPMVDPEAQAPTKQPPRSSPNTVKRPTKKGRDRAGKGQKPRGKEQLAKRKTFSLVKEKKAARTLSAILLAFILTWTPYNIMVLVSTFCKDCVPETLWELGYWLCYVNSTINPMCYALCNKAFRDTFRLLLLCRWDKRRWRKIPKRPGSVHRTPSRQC
Method in brief: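 Compounds were tested at 15 concentrations in three independent runs. Dye-loaded CHRM1-CHO cells were exposed 5 min at room temperature before stimulation by acetylcholine added at 50nM. Intracellular calcium was read kinetically on FDSS for 3 min.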

[15] = molecular target: Muscarinic acetylcholine receptor M1 (Homo sapiens) (UniProt P11229); experiment: Cholinergic receptor muscarinic 1 (CHRM1) small molecule agonists, cell-based qHTS assay (AID 1963589); also: nearly all actives have a fitted effect of over 35% in size; also: potency is read from the fitted curve at half-maximal effect
Method in brief: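 Kinetic fluorescence (1 s intervals) of calcium-sensitive dye in human M1 CHO cells after compound addition; cells pre-incubated 18 h at 37 C/5% CO2 and dye-loaded 1 h.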

[16] = cAMP Responsive Elements (CRE) small molecule agonists, cell-based qHTS assay (AID 1963590)
Method in brief: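 Test agents in DMSO were incubated 3 h at 37 C/5% CO2 with CRE-bla HEK 293T cells seeded 18 h earlier; LiveBLAzer B/G FRET substrate was added and read after 2 h at room temperature.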

[17] = molecular target: Beta-2 adrenergic receptor (Homo sapiens) (UniProt P07550); experiment: Adrenergic beta2 receptor (ADRB2) small molecule antagonists, cell-based qHTS assay (AID 1963592); also: series mostly up to about 92 µM; nearly all actives have a fitted effect of over 50% in size
Beta-2 adrenergic receptor (Homo sapiens), sequence (P07550 whole entry, looked up): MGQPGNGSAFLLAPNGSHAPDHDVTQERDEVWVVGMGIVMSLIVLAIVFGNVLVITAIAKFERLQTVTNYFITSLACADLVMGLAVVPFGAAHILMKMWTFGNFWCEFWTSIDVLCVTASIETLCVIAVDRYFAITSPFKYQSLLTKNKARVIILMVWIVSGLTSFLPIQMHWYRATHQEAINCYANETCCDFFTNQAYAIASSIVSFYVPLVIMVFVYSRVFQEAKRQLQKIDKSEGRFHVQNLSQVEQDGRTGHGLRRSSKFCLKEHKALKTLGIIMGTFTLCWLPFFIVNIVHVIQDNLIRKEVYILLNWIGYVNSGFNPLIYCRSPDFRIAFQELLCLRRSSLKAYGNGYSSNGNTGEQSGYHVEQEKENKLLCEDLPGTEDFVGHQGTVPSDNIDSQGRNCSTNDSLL
Method in brief: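 Assay format: CHO-ADRB2 cells, 18-20hr seeding at 37C/5% CO2, then compound plus 1nM isoproterenol agonist mix for 0.5hr RT. Homogeneous time-resolved fluorescence cAMP detection after 1hr, expressed as 665/615 nm ratio.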

[18] = molecular target: Beta-2 adrenergic receptor (Homo sapiens) (UniProt P07550); experiment: Adrenergic beta2 receptor (ADRB2) small molecule agonists, cell-based qHTS assay (AID 1963593);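 also: CHO cells stably overexpressing human ADRB2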
Method in brief: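 CHO cells stably over-expressing ADRB2 were plated overnight at 37C, then dosed with compounds plus a stimulation mix containing 100uM IBMX and 25uM Ro-20-1724 for 0.5hr at room temperature. cAMP was measured by HTRF competition, 1hr.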

[19] = p53 small molecule agonists, cell-based qHTS assay with human liver microsomes (AID 1963577);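 also: p53 response element beta-lactamase reporter cells with liver microsomes plus NADPH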
Method in brief: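 16 h, 37 C exposure of p53RE-bla cells to compounds with human liver microsomes and NADPH (0.5 mg/mL final each); detection via LiveBLAzer mixture, 2 h dark at room temperature.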

Measured: Potency

CCCCCCCCNC(C)C(O)c1ccc(SC(C)C)cc1 (centres undefined)
inactive: [2] | [3] | [4] | [5] | [8] | [9]
active: [1] 16.9 µM | [6] 19.9 µM | [7] 23.7 µM

O=C(O)COCCN1CCN(C(c2ccccc2)c2ccc(Cl)cc2)CC1 (centres undefined)
not listed: [4] | [5] | [6] | [19]
inactive: all other assays above

O=Cc1ccc(Cl)c([N+](=O)[O-])c1
not listed: [4] | [6] | [7] | [10] | [11] | [16] | [18]
inactive: all other assays above

Clc1ccc(C(Cn2ccnc2)OCc2ccc(Sc3ccccc3)cc2)c(Cl)c1 (centres undefined)
not listed: [4] | [10] | [12] | [13] | [17] | [18]
inactive: all other assays above

O=C(OCC(O)CO)c1ccccc1Nc1ccnc2cc(Cl)ccc12 (centres undefined)
not listed: [4] | [7] | [11] | [14] | [16] | [19]
inactive: all other assays above

CC1CCC(CO)CC1 (centres undefined)
not listed: [4] | [11] | [19]
inactive: all other assays above

CC(=O)c1ccc2c(c1)N(CCCN1CCC(CCO)CC1)c1ccccc1S2
active: [12] 0.326 µM | [9] 0.0168 µM
not listed: [4] | [14] | [16] | [17] | [18] | [19]
inactive: all other assays above

Nc1nc2ccc([N+](=O)[O-])cc2s1
active: [5] 28.9 µM | [12] 3.75 µM
inactive: [1] | [2] | [3] | [10] | [13] | [15] | [17]

O=C1c2c(O)ccc([N+](=O)[O-])c2C(=O)c2c([N+](=O)[O-])ccc(O)c21
inactive: [2] | [3] | [13] | [14] | [15]
active: [1] 17.2 µM | [5] 18 µM | [6] 20.2 µM | [10] 5.71 µM

O=C1c2c(O)ccc(O)c2C(=O)c2c(NCCNCCO)ccc(NCCNCCO)c21
active: [6] 19.9 µM | [7] 21.1 µM
inactive: [1] | [2] | [3] | [16]

Cc1nc(-c2ccccn2)ncc1C(=O)Nn1cc(C)c2cc(F)ccc21
not listed: [4] | [5] | [8] | [11] | [13] | [19]
inactive: all other assays above

CC(=O)Nc1ccc(S(=O)(=O)Nc2ccc([N+](=O)[O-])cc2)cc1
not listed: [4]
inactive: all other assays above

c1ccc(C(O[C@@H]2CCCN(CCc3ccc4c(c3)OCO4)C2)c2ccccc2)cc1
inactive: [1] | [2] | [3] | [4] | [5] | [6] | [10] | [15] | [8] | [9]
active: [14] 0.119 µM

C=CCN(CC=C)CC=C
not listed: [4] | [10] | [11] | [13] | [19]
inactive: all other assays above

CN(C)C(=N)N=C(N)N
inactive: [1] | [2] | [3] | [10] | [11] | [7] | [17] | [18] | [8] | [9]

CSC(=O)c1cccc2nnsc12
not listed: [7] | [8] | [10] | [18] | [19]
inactive: all other assays above

CCOC(=O)c1nc(C(Cl)(Cl)Cl)n(-c2ccc(Cl)cc2Cl)n1
active: [7] 61.1 µM
inactive: [1] | [2] | [3] | [5] | [6] | [12] | [13] | [8] | [9]

CC(C)c1nnc2ccc(-c3ocnc3-c3cc(F)ccc3F)cn12
inactive: [1] | [2] | [3] | [10] | [11] | [12] | [13] | [15] | [17] | [9]

CCCCCCC(C)OC(=O)COc1nc(F)c(Cl)c(N)c1Cl (centres undefined)
not listed: [7] | [10] | [16] | [17] | [18] | [19]
inactive: all other assays above

CC(C)=CCOc1ccc(/C=C/C(=O)c2ccc(OCC=C(C)C)cc2OCC(=O)O)cc1
inactive: [1] | [2] | [3] | [5] | [13] | [15] | [17] | [18] | [9]

COCCOC
active: [10] 2.75 µM
not listed: [4] | [7] | [11] | [18] | [19]
inactive: all other assays above

O=C1OC2(c3ccc(O)cc3Oc3cc(O)ccc32)c2ccc(N=C=S)cc21
active: [1] 14.1 µM | [2] 44.4 µM | [3] 39.6 µM | [13] 17.7 µM | [15] 22.3 µM
inactive: [5] | [6] | [10] | [11] | [14] | [7] | [18]

O=C(O)c1c(Cl)ccc(Cl)c1Cl
not listed: [4] | [7] | [8] | [11] | [19]
inactive: all other assays above

CCC(C)[O-].CCC(C)[O-].CCOC(=O)/C=C(/C)[O-].[Al+3]
not listed: [4] | [10] | [11] | [14] | [18] | [19]
inactive: all other assays above

CCCC[N+](C)(CCCC)CCCC
not listed: [4] | [6] | [7] | [11] | [19]
inactive: all other assays above

CCCCCCCCCCCCCCCBr
not listed: [5] | [6] | [11] | [18]
inactive: all other assays above

Cn1c(=O)c2c(ncn2CCO)n(C)c1=O
not listed: [4] | [11] | [14] | [18] | [19]
inactive: all other assays above

C=C(C)C(=O)OCC(O)COc1ccc(C(C)(C)c2ccc(OCC(O)COC(=O)C(=C)C)cc2)cc1 (centres undefined)
not listed: [5] | [7] | [11] | [12] | [16] | [17] | [18] | [19]
inactive: all other assays above
